TROY NFkB inh: inhibitors of TROY-dependent NF-kB signaling. Q293 LMP1-TROYcd NF-kB luciferase reporter, 4 h. inhibition, % at 10 µM. 360,000 compounds, 0.98% hits. AID 1347056;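 active = compounds whose plate-normalised and pattern-corrected inhibition of the luciferase reporter signal at the single screening dose is 50% or more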
PPC-1+TRAIL kill: PPC-1 cancer cell killing with TRAIL present; PPC-1 cells + TRAIL, ATPLite viability luminescence; cell killing (% activity), % at 4 µM or 5 µM; 220,000 compounds, 0.41% hits;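 active = cell killing above 50% in the first pass at 4 µM, then a duplicate retest at 5 µM averaging 50% or more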;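 note: plate controls were cells with TRAIL plus DMSO for no effect and medium-only wells lacking cells for full effect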
TWEAK-Fn14 inh: TWEAK-Fn14 signaling inhibition; TWEAK-stimulated Fn14 reporter cells, luciferase luminescence, 8 h; inhibition, % at 10 µM; 360,000 compounds, 2% hits; AID 1159606; in the data active = inhibition above about 50%
HSP90 refold inh: inhibitors of HSP90 luciferase refolding in rabbit reticulocyte lysate; luciferase refolding luminescence, 3 h; 290,000 compounds, 0.91% hits; inhibition, % at 5.6 µM; AID 1789;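 active = inhibition above the screen-wide mean plus 3 SD, computed separately per campaign, cut at about 16% in these data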;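 note: 0% = DMSO wells and 100% = 60 µM geldanamycin wells; inhibitors lower the luminescence because luciferase stays unfolded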
TRAIL sens C8: sensitizes caspase-8 expressing cells to TRAIL | NB7+C8 cells + TRAIL, ATPlite viability luminescence | inhibition (viability loss, TRAIL sensitization), % at 10 µM | 360,000 compounds, 1% hits | AID 624354;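 active = compounds causing at least 50% loss of cell viability in the single-dose screen, relative to plate controls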
Platelet DG rel: modulates dense granule release in human platelets. human platelet-rich plasma, SFLLRN dense granule ATP release, luminescence. inhibition, %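 (compounds screened at 7.5 µM in platelet-rich plasma)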. 300,000 compounds, 0.22% hits. AID 1663;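 active = mean replicate score, as percent of positive control, at or above 50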
Numbers without * were called inactive; / = no result given. The list is not random: actives were taken first. Their share in the collection is about 3.5%.

SMILES	TROY NFkB inh	PPC-1+TRAIL kill	TWEAK-Fn14 inh	HSP90 refold inh	TRAIL sens C8	Platelet DG rel
CN(Cc1cnc2nc(N)nc(N)c2n1)c1ccc(C(=O)NC(CCC(=O)O)C(=O)O)c2ccccc12 (stereo not drawn)	13	/	-3	/	83*	/
Cc1cc(C)c2sc(N(CCCN(C)C)C(=O)c3ccc(S(=O)(=O)N(C)C4CCCCC4)cc3)nc2c1	-24	/	-39	/	76*	5
C/C(=N\NC(=O)c1ccc(F)cc1)c1ccccn1	-71	/	-14	9	55*	-4
O=c1[nH]c(Nc2ccccc2Cl)cc2ccccc12	0	/	-5	/	-14	-11
c1ccc2cc(N3CCCCC3)ccc2c1	-11	/	-47	/	7	/
Cc1ccc(N=Cc2ccccc2O)cc1Cl	7	/	59*	/	1	/
CCN1CCc2c(OCC(=O)Nc3ccc(C)cc3)cccc2C1=O	33	/	-6	-3	5	10
Cn1cc(/C=N/n2cnc3sc4c(c3c2=O)CCCC4)c2ccccc21	0	13	2	7	36	-3
O=c1/c(=C/c2ccc(O)cc2)sc2n1CCCN=2	-33	0	-5	-5	6	/
COC(=O)c1cccc(NC(=O)CCc2ccccc2)c1	-62	12	0	-4	2	-3
Cc1ccc(NC(=O)c2ccc(C)cc2)cc1	4	/	59*	/	73*	3
CCc1ccc(CN(C)C(=O)C2CCC(=O)N(Cc3ccccn3)C2)cc1 (stereo not drawn)	6	/	-5	10	-10	-1
Cn1cccc1Cc1nnc(SCC(=O)N2CCc3ccccc32)n1-c1ccc(F)cc1	10	-5	57*	-5	-2	2
COc1c(CC=C(C)C)c(O)cc2oc(=O)c3c4ccc(O)cc4oc3c12	-4	/	36	/	-13	1
Cc1ccc(C(=O)O)cc1NC(=O)Nc1ccc2c(c1)OCO2	-52	3	-18	2	6	1
CN(C)C(CNC(=O)C1CCN(S(=O)(=O)c2cccc(Cl)c2Cl)CC1)c1ccccc1 (stereo not drawn)	-8	/	5	2	-8	4
COc1cc([N+](=O)[O-])ccc1NC(=O)CC1SC(=Nc2ccc(F)cc2)N(CCC2=CCCCC2)C1=O (stereo not drawn)	-1	10	60*	3	23	-9
CNC[C@@H](Cc1ccccc1)NC[C@@H](CC1CCCCC1)NCCCc1ccccc1	37	/	-64	1	96*	3
O=C(CSc1nc2ccccc2c(=O)n1Cc1ccco1)NCc1ccccc1	13	/	-1	0	-6	-3
NS(=O)(=O)c1ccc(-c2ccc(/C=N/Nc3ccc(C(=O)O)cc3)o2)cc1	16	11	50*	10	6	6
Cc1ccc(NC(=O)c2ccccc2NS(=O)(=O)c2ccc(Cl)s2)cc1	45	12	58*	0	33	4
O=C(O)C/C(=C\c1ccc(N2CCOCC2)c([N+](=O)[O-])c1)c1nc2ccccc2s1	52*	10	45	8	-17	-2
CC(C)Cc1nnc(NC(=O)CC(=O)Nc2ccccc2C(=O)O)s1	-5	3	51*	2	-10	3
COc1cc(CCC(=O)N2CCN(c3cccc(C)c3C)CC2)cc(OC)c1OC	13	/	-2	9	-3	-4
Cc1ccc(S(=O)(=O)N2[C@@H](c3ccc(C(C)(C)C)cc3)C(C(=O)O)=CC[C@H]2c2ccc(C(C)C)cc2)cc1	87*	/	94*	/	-3	/
SMILES	TROY NFkB inh	PPC-1+TRAIL kill	TWEAK-Fn14 inh	HSP90 refold inh	TRAIL sens C8	Platelet DG rel
O=C(CCn1cccn1)Nc1ccc(-c2ccno2)cc1	-15	/	-12	-5	4	-4
COc1ccc(Nc2ncc(C#N)c(N)n2)c(OC)c1	-53	3	10	4	-2	-7
COc1ccc(-n2c(=O)c(CCC(=O)N(C)Cc3ccccc3C)nc3ccccc32)cc1	23	22	0	4	-5	13
COc1cccc(/C=C(/C(=O)OCC(N)=O)c2ccccc2)c1	3	16	-12	3	-3	-14
Cc1cccc(NC(=O)c2ccc(Cl)c(S(=O)(=O)N3CCc4ccccc43)c2)n1	37	/	58*	/	16	/
O=C(C(=O)N(Cc1ccccc1)Cc1ccccc1)c1c(-c2ccccc2)[nH]c2ccccc12	17	/	52*	/	24	/
COc1ccc([C@@H]2[C@@H]3C(=O)N(C(C)(C)C)C(=O)[C@@H]3[C@]3(C)C(=O)N(c4ccc(C(F)(F)F)cc4)C(=O)N23)cc1	-33	/	-8	-2	-15	2
O=C(NNc1nc(=O)c2cccnc2s1)c1ccccc1O	-1	24	-40	3	53*	3
CCOc1ccc(N2C(=O)CC(Sc3nc4ccc(OCC)cc4s3)C2=O)cc1 (stereo not drawn)	7	/	-34	-3	15	56*
CCOC(=O)N1CCN(C(=O)c2ccc(Cn3c(=S)[nH]c4ccc(Br)cc4c3=O)cc2)CC1	59*	/	57*	0	53*	-10
Cc1cccc(C(=O)Nc2ccc(C(=O)/C=C/c3cccnc3)cc2)c1	-76	8	0	0	5	-29
COc1cccc(C(c2c(C)[nH]n(-c3ccccc3)c2=O)c2c(C)[nH]n(-c3ccccc3)c2=O)c1O	-4	/	-6	/	-9	0
O=C(/C(=C(\O)c1ccccc1)c1nc2ccccc2[nH]1)c1ccccc1	-25	15	-8	-2	9	-12
CCOC(=O)CC(=O)CSc1nc2sc(C)cc2c(=O)n1Cc1ccco1	7	12	-8	5	-3	11
Cc1ccc(C(=O)N2CCN(c3ncc(C(F)(F)F)cc3Cl)CC2)s1	9	/	-13	-4	5	-8
COC(=O)c1ccccc1NC(=O)CSc1n[nH]c(-c2ccco2)n1	1	/	8	3	2	-23
Cc1cccc(C(=O)Nc2ccc(C(=O)Nc3ccc(O)cc3)cc2)c1	-5	/	-17	-3	68*	-3
Cc1ccc(-c2nc3ccccc3[nH]2)cc1NC(=S)NC(=O)c1ccccc1Br	36	2	67*	-3	16	-1
CCCCOc1ccc(CSC(CC(=O)O)C(=O)O)cc1 (stereo not drawn)	/	18	70*	-3	-12	6
O=C(/C=C/Nc1ccc(F)cc1)c1ccco1	7	48	13	-2	60*	24
CC(=O)Nc1ccc(OCC(O)Cn2c3ccccc3c3ccccc32)cc1 (stereo not drawn)	7	16	20	-3	-7	7
CC(C)(C)c1cc(/C=N/O)cc(C(C)(C)C)c1O	37	27	54*	-4	1	-13
CC(C)c1cc(C(=O)NNC(=S)NC2CCCCC2)cs1	49	/	50*	3	-9	6
CC(=O)c1c(C)[nH]c(C(=O)NCc2ccccc2F)c1C	8	/	54*	-3	1	4

Screens deposited in PubChem BioAssay by several laboratories.
